Measured values as given in PubChem BioAssay AID360 (National Center for Advancing Translational Sciences (NCATS), 2006).
About 550 (1.1%) of roughly 48,000 compounds were called active. Another 4% or so got no clear call; they are omitted. No stated cut-off is given here; in the data, active means potency below about 15 µM; inconclusive means mostly about 16 µM to 33 µM; inactive means weaker than that. Only a selection was taken, and actives are over-represented in it overall.

Each compound was assayed against Lysosomal acid glucosylceramidase (Homo sapiens) (UniProt P04062) (assay: Glucocerebrosidase). Conditions: purified enzyme, resorufin glucoside fluorescence (screen aimed at inhibitors), 20 min.
Lysosomal acid glucosylceramidase (Homo sapiens), sequence (P04062 whole entry, looked up): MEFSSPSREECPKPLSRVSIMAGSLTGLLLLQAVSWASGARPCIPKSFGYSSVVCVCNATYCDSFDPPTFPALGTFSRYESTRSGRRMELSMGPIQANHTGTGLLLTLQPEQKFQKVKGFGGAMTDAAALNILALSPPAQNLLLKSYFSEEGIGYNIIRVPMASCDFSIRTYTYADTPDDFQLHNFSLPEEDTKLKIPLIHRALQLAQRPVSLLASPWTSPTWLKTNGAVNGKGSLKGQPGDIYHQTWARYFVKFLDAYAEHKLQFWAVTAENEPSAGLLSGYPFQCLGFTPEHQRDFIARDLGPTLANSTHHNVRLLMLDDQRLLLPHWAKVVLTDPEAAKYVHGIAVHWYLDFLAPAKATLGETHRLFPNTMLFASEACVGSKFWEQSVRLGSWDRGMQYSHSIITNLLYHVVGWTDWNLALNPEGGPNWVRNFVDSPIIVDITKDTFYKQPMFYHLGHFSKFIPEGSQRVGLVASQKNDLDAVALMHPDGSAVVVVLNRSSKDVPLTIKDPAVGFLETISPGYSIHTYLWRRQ
Method in brief: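 Wild-type enzyme at 0.2 nM final in 50mM citric acid/KH2PO4, 10mM sodium taurocholate, 0.01% tween-20, pH 5.9, with resorufin beta-D-glucopyranoside at 30 uM final. Compounds titrated, 20 min at RT, red fluorescence read; AC50 from titration.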
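Further: the screen sought inhibitors.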
Potency means the concentration at half of the fitted maximal effect.

Row | SMILES | Potency
1 | CCC(=O)N(Cc1cc2cc(OC)ccc2[nH]c1=O)c1ccccc1C | > 76.9 µM (inactive)
2 | CCOC(=O)Cc1c(C)nc2c(C#N)c(C)nn2c1C | > 76.9 µM (inactive)
3 | O=C(Cn1nnc(-c2ccccc2)n1)NCc1ccccc1 | > 76.9 µM (inactive)
4 | O=c1c2cc3c(=O)n(CC4CCCO4)c(=O)c3cc2c(=O)n1CC1CCCO1 (stereo not given) | > 76.9 µM (inactive)
5 | CC(C)N(C(=O)Cn1c(SCC(=O)N2CCN(c3ccccc3)CC2)nc2ccccc21)C(C)C | > 76.9 µM (inactive)
6 | Cc1cc(C)nc(N2CCN(c3ncnc4c3oc3ccccc34)CC2)n1 | > 76.9 µM (inactive)
7 | CCN1C(=O)/C(=C\N2CCN(c3cccc(Cl)c3)CC2)SC1=S | 7.83 µM (active)
8 | Cc1ccccc1OCC(=O)Nc1ccc(N2CCN(C(=O)C(C)C)CC2)c(Cl)c1 | 2.17 µM (active)
9 | CCCCN(C)C(=O)C1CCN(Cc2ccccn2)CC1 | > 76.9 µM (inactive)
10 | CCC(c1nnnn1Cc1ccccc1)N(Cc1cc2cc(OC)ccc2[nH]c1=O)CC1CCCO1 (stereo not given) | > 76.9 µM (inactive)
11 | COc1ccc2nc(NC3=NCN(CC4CCCO4)CN3)nc(C)c2c1 (stereo not given) | > 76.9 µM (inactive)
12 | Cn1c(SCC(=O)Nc2cccc(NC(=O)c3cccs3)c2)nnc1-c1ccncc1 | > 76.9 µM (inactive)
13 | O=C(CS(=O)(=O)Cc1ccccc1)NCC1CCCO1 (stereo not given) | > 76.9 µM (inactive)
14 | Cc1nc(NC(CC(C)C)C(=O)O)c2nc(C)oc2n1 (stereo not given) | > 76.9 µM (inactive)
15 | O=C(Nc1ccon1)c1cccc(Cl)c1 | > 76.9 µM (inactive)
16 | CSc1ncccc1C(=O)OCC(=O)N1CCOCC1 | > 76.9 µM (inactive)
17 | Cc1ccc(F)cc1NC(=O)c1ccc2c(c1)OCO2 | > 76.9 µM (inactive)
18 | COC(=O)Cn1cc(C(=O)c2cccs2)c2ccccc21 | > 76.9 µM (inactive)
19 | CC(C)(C)Oc1ncc(Br)c(OC(C)(C)C)n1 | > 76.9 µM (inactive)
20 | Cc1cccc2cc(C#N)c(N3CCCC3)nc12 | > 76.9 µM (inactive)
